# Source: the supplement of paper PMC9433436
# ± gives the standard deviation of the averaged measurements. Whole data set: some 4,100 sequences, median “relative kcat/Km (krel) vs genomic leader AAAGAU” near 1.7, cut for the highest 2% near 6.5. This is one part of a sample in which the highest values are shown more often than they occur.
# Molecular target: T1, E. coli RNase P holoenzyme (M1 P RNA + rnpA protein) (UniProt P0A7Y8)
# T1 sequence: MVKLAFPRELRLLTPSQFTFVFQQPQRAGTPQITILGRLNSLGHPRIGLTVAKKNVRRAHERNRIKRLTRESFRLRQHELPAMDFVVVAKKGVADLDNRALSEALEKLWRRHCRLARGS
# Experiment: relative kcat/Km (krel) vs genomic leader AAAGAU (relative (reference leader = 1)); higher = faster RNase P cleavage
# Description: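 HTS-Kin: a pool of ptRNA-Met (21C construct) with all 4096 combinations of 5' leader nucleotides N(-6) to N(-1) was processed in vitro by E. coli RNase P (P RNA + rnpA/C5 protein) under multiple-turnover conditions at 37 C, pH 8, 17.5 mM MgCl2. Residual substrate was Illumina-sequenced at several fractions reacted, and relative kcat/Km (krel) was computed by internal competition kinetics, calibrated to the genomic leader (AAAGAU = 1). The listed hexamer is the varied N(-6)..N(-1) leader (DNA letters), and it sits between a fixed 5' stem-loop flank (GCAUGCACGAAAGUGCGUGCUAUGAA) and the mature tRNA-Met starting GGCUACGUAGCUCAGUUGG. Two technical replicates are averaged.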
# [1] = fraction of substrate reacted: ~9-10% (9.79% repeat 1, 9.1% repeat 2)
# [2] = fraction of substrate reacted: ~13-16% (15.68% repeat 1, 13.17% repeat 2)
# [3] = fraction of substrate reacted: ~26-29% (28.66% repeat 1, 26.4% repeat 2)
Sequence,relative kcat/Km [1],relative kcat/Km [2],relative kcat/Km [3]
GGCAAA,2.21 ± 1,3.13 ± 0.17,3.46 ± 0.93
AAATAA,2.68 ± 1.5,2.92 ± 0.98,3.44 ± 1.2
TCTACA,1.43 ± 0.68,1.87 ± 0.44,2.46 ± 1.1
ATCGAT,1.99 ± 0.67,3 ± 0.7,3.36 ± 1.2
TGTTTA,2.78 ± 0.84,3.23 ± 0.41,4.92 ± 2
TTAGTG,,,0.934 ± 0.09
GCACGC,,,1.29 ± 1.2
TGAAAG,,1.15 ± 0.57,2.65 ± 0.8
GTCCGA,3.87 ± 0.72,5.56 ± 1,8.22 ± 3.4
GTCAAC,4.47 ± 1.7,5.05 ± 1.3,7.94 ± 3.1
AGTTTT,2.68 ± 0.23,3.38 ± 0.73,5.01 ± 1.8
CACAGG,0.41 ± 0.093,,1.35 ± 0.051
AACACT,1.88 ± 1.1,2.41 ± 0.39,3.76 ± 0.87
GACGAT,1.52 ± 0.65,2.06 ± 1.5,2.68 ± 1.1
ACCATT,2.5 ± 1.4,2.84 ± 0.28,4.27 ± 1.3
ATTTAC,4.31 ± 1.7,4.75 ± 0.58,6.43 ± 2.2
CGCGGA,1.5 ± 1.2,1.39 ± 0.29,1.41 ± 0.58
TACGAC,3.699 ± 0.0078,5.54 ± 1.6,7.61 ± 3.2
GTCGAT,1.85 ± 0.87,2.87 ± 0.49,3.7 ± 1.3
CTACTC,2.13 ± 1.3,1.61 ± 0.43,2.14 ± 0.28
GCCTAA,2.35 ± 0.18,3.94 ± 0.16,7.08 ± 2.8
CCTCTG,,,1.47 ± 0.38
ACATAT,2.86 ± 0.79,4.26 ± 0.58,6.5 ± 3.1
CGAAGA,1.79 ± 0.84,2.39 ± 1,3.52 ± 0.96
CGATGC,2.88 ± 0.51,2.7 ± 1.8,4.03 ± 1.4

Sequence,relative kcat/Km [1],relative kcat/Km [2],relative kcat/Km [3]
TCCATC,3.7 ± 1.8,3.95 ± 0.47,6.33 ± 2.3
TGTCAA,3.03 ± 1.6,3.56 ± 0.18,5.75 ± 2.1
TACAGC,3.82 ± 2,4.94 ± 0.45,6.84 ± 2.6
CGAGAG,0.809 ± 0.14,,0.931 ± 0.1
TTGCCT,1.95 ± 0.52,1.33 ± 0.068,2.09 ± 0.58
GGTCGC,1.81 ± 0.88,2.0828 ± 0.002,3.37 ± 1.1
CGCTAA,3.07 ± 0.43,3.99 ± 1.2,5.96 ± 2.3
ATCGGC,,,1.97 ± 1.5
AAGCAC,2.14 ± 1.2,1.53 ± 0.4,3.12 ± 1.2
GTCTCC,4.62 ± 1.7,6.15 ± 0.65,8.17 ± 3.2
AATCAC,2.09 ± 1.1,2.63 ± 0.078,4.12 ± 1.3
CGCGGG,0.135 ± 0.028,,0.258 ± 0.092
CCCTCC,3.55 ± 1.1,3.38 ± 0.94,4.21 ± 1.1
GGCTTT,2.05 ± 0.44,1.76 ± 0.074,2.15 ± 0.52
ACATTT,2.32 ± 1.2,2.97 ± 0.19,4.45 ± 1.8
TCGCAA,2.14 ± 1.8,2.55 ± 0.15,3.22 ± 0.85
GACTAG,1.77 ± 1.4,2.58 ± 0.6,4.67 ± 1.3
TTCGTG,,0.287 ± 0.27,2.01 ± 0.17
ATTACC,1.64 ± 0.48,1.65 ± 0.26,2.21 ± 0.71
ATATAG,2.16 ± 1.9,1.77 ± 0.48,3.88 ± 1.4
CTTAGA,3.03 ± 0.85,3.18 ± 0.44,4.79 ± 1.7
GATTAT,3.36 ± 0.24,4.67 ± 0.86,7.25 ± 3.7
TCCTTC,3.75 ± 1.2,4.99 ± 0.72,6.44 ± 2.3
TTCTGT,,,2.43 ± 1.9
GTCTTG,2.05 ± 1.9,1.96 ± 0.21,3.58 ± 0.69
